Data published in PubChem BioAssay AID2685 (National Center for Advancing Translational Sciences (NCATS), 2010).
About 2,100 (0.66%) of roughly 320,000 compounds were called active. About 53% were inconclusive and are not listed. This is one part of a sample in which actives are shown more often than they occur. Calls follow the shape of the dose curve; as a rule, active = well fitted inhibition curve with a large enough effect in the signal ratio, with a control signal flat (not every such curve was filed as active); inconclusive = small, poorly fitted or top-dose-only effect, or effect the other way, or a change in a side signal; inactive = flat fitted curve, though single readings scatter; the % refers to the signal ratio.

assay: qHTS Assay for Lipid Storage Modulators in Drosophila S3 Cells; settings: BODIPY lipid droplet fluorescence, 18-24 h, cells fed with added oleic acid; cell number change: measured here: cell count max response; series mostly up to 46.1 µM;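 as to cell number change: cells counted by Cell Tracker Red CMTPX staining in the red channel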
Outline: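 Drosophila S3 cells loaded with oleic acid (400 uM, as added) and compounds at several concentrations; lipid droplets imaged by 488-nm laser-scanning cytometry, 500–530 nm intensity and object ratio to cell channel. Percent activity normalized to 20 uM Triacsin C.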
Potency is read from the fitted curve at half-maximal effect.

Structure (SMILES)	Potency	cell number change [%]
COCCCNC(=O)CN(c1cccc(Cl)c1)S(C)(=O)=O	inactive	-7.55
Cc1cc[n+]2c3c(cccc13)CCC2	inactive	21.6
COc1cc(C(=O)Nc2ccccc2N2CCOCC2)ccc1OCC(=O)N1CCOCC1	inactive	
Cc1ccc(S(=O)(=O)c2nc(-c3ccccc3Cl)oc2NCCCN2CCOCC2)cc1	inactive	
CC(=O)NCCOC(=O)Nc1ccncc1	18.4 µM (active)	-23.8
CC(C)CC(=O)Nc1ccc(N2CCOCC2)cc1	inactive	-6.68
Cc1cccc(CSCCNC(=O)CSCc2ccc([N+](=O)[O-])cc2)c1	14.6 µM (active)	-21.3
CCn1c2ccc(C)cc2c2nc3cc(C(=O)O)ccc3nc21	inactive	-5.53
Brc1ccc(-n2cccc2/C=N/n2cnnc2)cc1	inactive	
Cc1c2ccccc2nc2c(F)c(N(C)C)c(F)c(F)c12	inactive	-4.76
CC(C)(C)c1ccc(/C=C/C(=O)O)s1	inactive	0.873
CCOCCCNC(c1ccccc1)c1ccncc1 (stereo not given)	inactive	7.02
N#Cc1cccc(NC(=O)COC(=O)CCc2ccc(S(=O)(=O)N3CCOCC3)cc2)c1	inactive	0.933
O=C(c1ccc(NC(=O)C2(c3ccccc3)CCOCC2)cc1)N1CCOCC1	23.1 µM (active)	-1.58
CC(C)(C)c1ccc(C(=O)NCC(=O)N2CCCC2)cc1	inactive	12.2
Clc1ccc(C2=CSC3=Nc4cccc5cccc(c45)N23)cc1	0.13 µM (active)	-10.2
O=c1ccc(-c2ccc(S(=O)(=O)N3CCN(c4cccc(Cl)c4)CC3)o2)n[nH]1	inactive	7.08
Cn1c(=O)c(C(=O)NNC(=O)c2ccc(Br)cc2)c(O)c2ccccc21	16.4 µM (active)	12.5
O=c1cc2c(n[nH]1)-c1ccccc1CC2	inactive	1.15
CC(=O)N1c2ccc(S(=O)(=O)N3CCCC3)cc2CC1C(=O)NCc1ccc(N(C)C)cc1 (stereo not given)	inactive	12.7
CCC(C)[C@H](NC(=O)NCc1cccc(OC)c1)C(=O)O (stereo not given in full)	6.51 µM (active)	1.61
CCOC(=O)c1c(-c2ccccc2)csc1NC(=O)/C(C#N)=C/c1ccc(OC)c(OC)c1	inactive	-0.159
CC1=[N+]([O-])C(C)(C)C(C)N(O)C1=O (stereo not given)	inactive	1.53
Cc1ccc(SCC(=O)OCC(=O)NC(C)c2ccc(Br)cc2)cc1 (stereo not given)	inactive	-2.31
COCCn1c(=O)[nH]c2cc(C(=O)N3CCN(c4ccccc4F)CC3)ccc2c1=O	11.6 µM (active)	-14.1
Cc1ccccc1S(=O)(=O)Cc1ccc(C(=O)NC(C)c2ccccc2)o1 (stereo not given)	inactive	
